In PubChem BioAssay:
A number with no mark means an inactive call. The rule behind the calls is not given here.

Experiment: compounds altering viability of human ES cells (AID 493140);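 note: cells exposed to compounds for four days before counting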
Conditions: human embryonic stem cell survival screen; hits give high values
Molecule `Nc1ncc2[nH]cnc2n1` has a survival of 108. With `CCCCCC#CC[C@@H](O)/C=C/C=C/C=C\[C@@H](O)CCCC(=O)O` the survival was 71.7. With `CO[C@@H]1[C@H](OC(N)=O)C(O)[C@H](Oc2ccc3c(O)c(NC(=O)c4ccc(O)c(CC=C(C)C)c4)c(=O)oc3c2C)OC1(C)C` (stereo not given in full) the survival was 8.33. Molecule `CCCCC/C=C\C\C=C/C=C/C=C/[C@@H](SCC(NC(=O)CCC(N)C(=O)O)C(=O)NCC(=O)O)[C@@H](O)CCCC(=O)O` (stereo not given in full) has a survival of 90.2. `CCO[C@@H]1O[C@H](C(COCc2ccccc2)OCc2ccccc2)[C@@H](OCc2ccccc2)C1O` (stereo not given in full) showed a survival of 10.8.
